The nature of assay [1]: yeast TOR pathway RPL19A-GFP modulators, primary screen, cell-based, S. cerevisiae, multiplex flow cytometry (AID 1862; in the data active means percent of DMSO control GFP below about 86%;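 further: lower values mimic rapamycin by blocking the RPL19A rise seen in DMSO cells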). Particulars: S. cerevisiae RPL19A-GFP strain, flow cytometry fluorescence, 3 h; at 10 µM; stronger effect = lower value.
Assay [2] in a line: modulators of MEP2-GFP levels in yeast, primary screen, S. cerevisiae, multiplex flow cytometry (AID 1867;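 active means GFP response, as percent of the DMSO control, above the screen-wide mean plus 3 SD, about 139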;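 further: median GFP channel fluorescence of barcode-gated MEP2-GFP cells measured by flow cytometry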). The following applies: S. cerevisiae MEP2-GFP strain, 3 h, at 10 µM, stronger effect = higher value, 100% means same as DMSO wells.
A short description of assay [3]: modulators of CIT2-GFP expression in yeast, primary screen, S. cerevisiae, GFP fusion, multiplex flow cytometry (AID 1870;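 active means percent response above a set limit, the screen-wide mean plus 3 SD, cut at about 130% in these data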;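 further: barcoded CIT2-GFP strain pooled with four other GFP strains with rapamycin as positive control; median GFP fluorescence per well over plate mean of DMSO wells so 100% = DMSO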). The following applies: 3 h, at 10 µM, stronger effect = higher value. (In flow cytometry, cells or beads pass a laser one at a time.)
A short description of assay [4]: modulators of LAP4-GFP expression in yeast, primary screen, S. cerevisiae, multiplex flow cytometry (AID 1873;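 active means GFP signal, as percent of the solvent control, above the screen mean plus 3 SD, about 149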). Particulars: 3 h, at 10 µM, stronger effect = higher value.
Assay [5] is described as follows: modulators of AGP1-GFP expression in yeast TOR pathway, primary screen, cell-based, multiplex flow cytometry, S. cerevisiae (AID 1887;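 active means GFP signal above the screen-wide mean plus 3 SD, that is over about 124.5% of the solvent control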;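 further: AGP1-GFP fusion strain of S. cerevisiae within a five-strain barcoded multiplex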). The following applies: 3 h, at 10 µM, stronger effect = higher value.
Assay [6] is described as follows: inhibitors of CD8+ T cell-vesicle binding, pilot screen, LFA-1/ICAM-1 modulator project, MLPCN validation set, flow cytometry (AID 2523;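 active means response below a set limit, under 55% cells CD8-positive and vesicle-bound, and CD8 cells' 90th-percentile brightness under 279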;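 on vesicle binding response: mean PE anti-B7-1 fluorescence of CD8+ cells relative to row control; 100% = QL9-loaded vesicles with DMSO vehicle in the same plate row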). Particulars: 2C mouse CD8+ T cells, at 7 µM, stronger effect = lower value; double positive events: measured here: CD8+/vesicle+ event percentage.
In assay [7] the target is Integrin beta-1 (Homo sapiens) + Integrin alpha-4 (Homo sapiens) (UniProt P13612+P05556). The experiment in a line: inhibition of HUTS-21 binding to VLA-4, pilot screen, VLA-4 allosteric modulator project, U937 cells, HUTS-21 mAb, flow cytometry, validation set (AID 2674;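 active means inhibition above 50%, about 3 SD of the validation set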;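 further: antibody binding induced by the VLA-4 ligand LDV present at three times its Kd; 0% = LDV ligand with antibody and no compound and 100% = antibody without LDV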). The following applies: HUTS-21 LIBS mAb binding, at 6.7 µM, stronger effect = higher value, binding induced by LDV ligand.

Assay [8] can be described thus: superoxide lowering in aged yeast cells, pilot screen, validation compound set (AID 2706;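 active means superoxide response below 65% of plate, a cut near 3 SD across the whole screen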;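 further: yeast exposed to compound for one week at 30 degrees C before staining; 100% = mean of all compound wells on the same plate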). Particulars: S. cerevisiae aging, superoxide DHE fluorescence; at 10 µM; stronger effect = lower value.
The target in assay [9] is Beta-adrenergic receptor kinase 1 (Homo sapiens) (UniProt P25098). Nature of the assay: GRK2 binders displacing RNA aptamer, biochemical, validation, human GRK2, bead flow cytometry (AID 488806;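 active means aptamer binding inhibition above 30%, about 3 SD of noise from non-fluorescent compounds; inactive means inhibition at or below 30%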). Particulars: bead-bound GRK2, FAM-aptamer displacement, at 10 µM, stronger effect = higher value.
Assay [10] concerns the target Beta-2 adrenergic receptor (Homo sapiens) (UniProt P07550). Nature of the assay: beta2AR agonists driving receptor internalization, pilot screen, cell-based, FAP fluorogen, flow cytometry, validation set (AID 504459;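 active means percent response above 42, roughly 3 SD of non-fluorescent test compounds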;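 further: agonist-driven loss of surface beta2AR via internalization measured by FAP dye flow cytometry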). The following applies: Am2.2-beta2AR cells, FAP surface receptor flow cytometry; at 10 µM; stronger effect = higher value.
Assay [11] concerns the target AP-2 complex subunit beta (Homo sapiens) (UniProt P63010). Nature of the assay: inhibitors of arrestin peptide binding to AP2, pilot screen, biochemical, validation set, GST-AP2 beads, flow cytometry (AID 504541;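 active means inhibition above 54%, about 3 SD of non-fluorescent compounds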;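 further: AP2 carries R879A mutation and is captured from E. coli lysate; bead-bound FITC arrestin peptide fluorescence measuring arrestin peptide binding to AP2; 0% = DMSO wells and 100% = excess unlabeled arrestin peptide control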). The following applies: FITC arrestin peptide, at 10 µM, stronger effect = higher value, AP2 beta2 appendage fragment, R879A mutant.
Assay [12] is described as follows: yeast V-ATPase proton transport modulators, S. cerevisiae, pHLuorin, HTS validation (AID 504600; in the data active means response above about 15%;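 further: plate controls were DMSO for no effect and reference compound for full effect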). Particulars: S. cerevisiae pHLuorin cytosolic pH, at 10 µM, stronger effect = higher value.
The subject of assay [13] is anti-desmoglein-3 scFv antibody binding to human DSG3. The experiment in a line: inhibitors of anti-DSG3 scFv binding to DSG3, pilot screen, biochemical, validation compound set, bead-based, flow cytometry (AID 588368;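 active means binding below the plate cutoff, the plate median minus 3 SD, with a reading above zero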;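 further: signal is the median channel fluorescence of bead-bound GFP antibody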). The following applies: Protein G beads, DSG3-Fc, scFv-GFP binding, at 10 µM, stronger effect = lower value.
A short description of assay [14]: inhibitors of fungal efflux pumps CDR1, CDR2, MDR1, pilot screen, validation compound set, multiplex, phenotypic (AID 588506;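 active means efflux inhibition above 0.42, the validation set average plus 4 SD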;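 further: Nile Red retained in cells so higher fluorescence means more efflux inhibition; 0 = negative control wells and 1 = enniatin B 25 µM full block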). Particulars: S. cerevisiae pump-expressing triplex, Nile Red efflux flow cytometry; at 10 µM; stronger effect = higher value; the pumps come from Candida albicans.
Assay [15] addresses ATP-binding cassette sub-family B member 6 (Homo sapiens) (UniProt Q9NP58). The experiment in a line: ABCB6 transporter inhibitors, pilot screen, K562-ABCB6 cells, flow cytometry, validation set (AID 588550).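 Further: 0% = DMSO wells and 100% = benzethonium chloride 70 µM positive control.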 The following applies: K562-ABCB6 porphyrin accumulation, 1 h, at 10 µM, stronger effect = higher value.
Assay [16] is described as follows: promoters of myeloid differentiation in arrested cells, primary screen, cell-based, GFP/MAC1 double positive, flow cytometry, validation set (AID 588685;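 active means differentiation response of at least 50%, scaled between solvent and reference control, from cells with both markers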;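 further: compound exposure lasts four days before antibody staining and flow analysis; 0% = DMSO wells and 100% = 5 µM fulvestrant positive control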). The following applies: ER-HoxA9 marrow cells, stronger effect = higher value, normalized: vehicle 0, fulvestrant 100.

Inconclusive results are not listed. Activity calls are given as the source filed them.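 How the source made its calls, unless noted: active means inhibition above the screen-wide mean plus 3 SD, about 51%; inactive means the rest.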

Sequence of Beta-2 adrenergic receptor (Homo sapiens) (P07550 whole entry, looked up): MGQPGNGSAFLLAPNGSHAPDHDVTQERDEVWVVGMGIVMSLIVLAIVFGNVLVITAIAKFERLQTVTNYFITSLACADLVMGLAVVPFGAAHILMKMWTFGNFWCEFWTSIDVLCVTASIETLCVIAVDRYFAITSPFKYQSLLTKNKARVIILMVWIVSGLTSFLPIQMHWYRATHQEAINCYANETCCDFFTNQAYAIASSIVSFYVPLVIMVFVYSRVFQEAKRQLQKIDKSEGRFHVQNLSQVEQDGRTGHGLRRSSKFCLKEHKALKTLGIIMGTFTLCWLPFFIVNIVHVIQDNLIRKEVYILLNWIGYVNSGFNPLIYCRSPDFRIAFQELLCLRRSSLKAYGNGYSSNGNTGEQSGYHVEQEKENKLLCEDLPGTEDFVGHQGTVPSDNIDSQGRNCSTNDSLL
Sequence of Integrin beta-1 (Homo sapiens) + Integrin alpha-4 (Homo sapiens) (P05556 whole entry, looked up): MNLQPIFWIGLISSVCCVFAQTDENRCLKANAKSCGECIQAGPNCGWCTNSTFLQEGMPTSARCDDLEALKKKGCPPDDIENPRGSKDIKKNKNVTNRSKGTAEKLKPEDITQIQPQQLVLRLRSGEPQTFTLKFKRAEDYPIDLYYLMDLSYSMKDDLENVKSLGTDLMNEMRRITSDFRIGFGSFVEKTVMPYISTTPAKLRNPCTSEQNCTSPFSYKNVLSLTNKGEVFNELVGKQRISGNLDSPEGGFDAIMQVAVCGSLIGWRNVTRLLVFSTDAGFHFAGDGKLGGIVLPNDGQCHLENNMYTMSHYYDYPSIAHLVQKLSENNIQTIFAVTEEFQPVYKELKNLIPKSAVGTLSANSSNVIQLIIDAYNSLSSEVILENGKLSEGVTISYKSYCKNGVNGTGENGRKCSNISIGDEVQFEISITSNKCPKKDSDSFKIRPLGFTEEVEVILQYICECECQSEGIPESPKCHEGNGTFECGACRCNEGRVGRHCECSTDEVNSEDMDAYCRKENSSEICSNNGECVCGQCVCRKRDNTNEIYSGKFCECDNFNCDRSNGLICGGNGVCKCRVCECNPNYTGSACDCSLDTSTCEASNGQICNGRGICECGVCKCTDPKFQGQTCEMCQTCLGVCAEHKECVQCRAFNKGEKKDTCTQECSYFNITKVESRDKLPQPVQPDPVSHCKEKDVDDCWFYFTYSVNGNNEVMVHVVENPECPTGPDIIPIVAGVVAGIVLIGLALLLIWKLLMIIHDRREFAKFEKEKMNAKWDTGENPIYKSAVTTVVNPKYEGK
Sequence of Integrin beta-1 (Homo sapiens) + Integrin alpha-4 (Homo sapiens) (P13612 whole entry, looked up): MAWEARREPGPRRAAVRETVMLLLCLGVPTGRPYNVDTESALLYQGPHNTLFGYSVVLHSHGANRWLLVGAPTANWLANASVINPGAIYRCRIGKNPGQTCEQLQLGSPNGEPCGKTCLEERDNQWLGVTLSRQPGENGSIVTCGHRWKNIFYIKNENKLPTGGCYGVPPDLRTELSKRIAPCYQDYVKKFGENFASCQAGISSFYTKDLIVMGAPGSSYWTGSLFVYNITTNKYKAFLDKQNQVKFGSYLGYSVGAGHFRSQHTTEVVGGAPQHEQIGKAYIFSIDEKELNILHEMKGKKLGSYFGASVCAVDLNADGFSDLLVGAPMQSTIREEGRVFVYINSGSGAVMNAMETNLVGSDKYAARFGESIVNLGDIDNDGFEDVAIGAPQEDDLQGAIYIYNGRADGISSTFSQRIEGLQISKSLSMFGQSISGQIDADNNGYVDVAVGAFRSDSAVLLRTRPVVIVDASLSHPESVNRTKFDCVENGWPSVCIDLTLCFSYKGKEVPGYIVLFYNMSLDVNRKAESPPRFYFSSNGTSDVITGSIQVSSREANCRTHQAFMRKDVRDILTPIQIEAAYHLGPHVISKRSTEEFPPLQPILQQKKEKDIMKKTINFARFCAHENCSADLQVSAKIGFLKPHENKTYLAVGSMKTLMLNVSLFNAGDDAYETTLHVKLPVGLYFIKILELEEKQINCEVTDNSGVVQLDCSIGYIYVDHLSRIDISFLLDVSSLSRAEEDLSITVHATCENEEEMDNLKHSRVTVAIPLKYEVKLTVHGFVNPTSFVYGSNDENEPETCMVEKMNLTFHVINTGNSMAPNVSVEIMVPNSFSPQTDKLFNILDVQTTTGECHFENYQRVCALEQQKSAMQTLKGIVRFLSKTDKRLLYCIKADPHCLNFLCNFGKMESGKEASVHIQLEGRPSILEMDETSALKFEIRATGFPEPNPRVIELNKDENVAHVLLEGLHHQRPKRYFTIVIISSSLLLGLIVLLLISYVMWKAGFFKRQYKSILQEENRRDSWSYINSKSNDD
Sequence of Beta-adrenergic receptor kinase 1 (Homo sapiens) (P25098 whole entry, looked up): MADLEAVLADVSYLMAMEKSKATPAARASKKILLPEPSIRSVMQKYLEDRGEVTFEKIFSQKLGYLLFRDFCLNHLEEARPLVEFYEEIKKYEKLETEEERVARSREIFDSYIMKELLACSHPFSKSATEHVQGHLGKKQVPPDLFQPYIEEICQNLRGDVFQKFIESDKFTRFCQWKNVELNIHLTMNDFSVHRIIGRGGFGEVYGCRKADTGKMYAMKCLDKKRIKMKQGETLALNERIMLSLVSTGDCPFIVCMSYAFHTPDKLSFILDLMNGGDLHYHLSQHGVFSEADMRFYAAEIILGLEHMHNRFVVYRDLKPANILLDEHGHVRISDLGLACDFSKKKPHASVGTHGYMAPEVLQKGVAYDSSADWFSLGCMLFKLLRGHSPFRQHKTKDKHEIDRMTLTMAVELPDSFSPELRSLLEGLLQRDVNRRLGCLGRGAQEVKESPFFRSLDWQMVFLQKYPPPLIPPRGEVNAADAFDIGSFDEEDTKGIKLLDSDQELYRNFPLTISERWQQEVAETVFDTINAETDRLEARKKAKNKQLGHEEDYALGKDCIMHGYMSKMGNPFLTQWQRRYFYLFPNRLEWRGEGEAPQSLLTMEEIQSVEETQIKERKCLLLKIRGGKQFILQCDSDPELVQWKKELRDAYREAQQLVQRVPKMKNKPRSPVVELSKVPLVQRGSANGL
Sequence of AP-2 complex subunit beta (Homo sapiens) (P63010 whole entry, looked up, the tested form may be a part, one chain of several): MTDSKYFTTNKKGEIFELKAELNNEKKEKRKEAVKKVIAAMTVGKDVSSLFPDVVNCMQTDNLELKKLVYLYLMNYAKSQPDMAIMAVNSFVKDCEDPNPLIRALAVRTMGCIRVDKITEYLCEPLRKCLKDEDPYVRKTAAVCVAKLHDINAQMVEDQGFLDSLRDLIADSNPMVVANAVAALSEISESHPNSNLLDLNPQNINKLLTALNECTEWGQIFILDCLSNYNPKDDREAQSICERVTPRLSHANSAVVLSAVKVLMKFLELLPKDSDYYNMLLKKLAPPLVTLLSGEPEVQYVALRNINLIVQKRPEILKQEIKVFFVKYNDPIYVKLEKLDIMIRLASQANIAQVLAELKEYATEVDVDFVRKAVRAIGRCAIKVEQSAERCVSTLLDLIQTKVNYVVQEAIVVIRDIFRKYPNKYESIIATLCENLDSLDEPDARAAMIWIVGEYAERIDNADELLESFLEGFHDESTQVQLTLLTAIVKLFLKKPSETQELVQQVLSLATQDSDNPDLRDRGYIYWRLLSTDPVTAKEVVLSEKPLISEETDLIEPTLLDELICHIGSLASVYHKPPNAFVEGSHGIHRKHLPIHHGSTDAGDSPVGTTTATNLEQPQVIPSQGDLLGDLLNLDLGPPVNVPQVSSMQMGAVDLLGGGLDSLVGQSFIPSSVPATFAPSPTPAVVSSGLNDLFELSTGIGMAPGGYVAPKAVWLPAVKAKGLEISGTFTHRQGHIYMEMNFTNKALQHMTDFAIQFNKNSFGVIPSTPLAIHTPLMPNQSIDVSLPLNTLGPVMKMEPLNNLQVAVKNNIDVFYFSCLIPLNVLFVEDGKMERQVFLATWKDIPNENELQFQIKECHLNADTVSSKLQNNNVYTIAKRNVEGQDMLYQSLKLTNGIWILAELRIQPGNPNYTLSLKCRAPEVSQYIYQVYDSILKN
Sequence of ATP-binding cassette sub-family B member 6 (Homo sapiens) (Q9NP58 whole entry, looked up): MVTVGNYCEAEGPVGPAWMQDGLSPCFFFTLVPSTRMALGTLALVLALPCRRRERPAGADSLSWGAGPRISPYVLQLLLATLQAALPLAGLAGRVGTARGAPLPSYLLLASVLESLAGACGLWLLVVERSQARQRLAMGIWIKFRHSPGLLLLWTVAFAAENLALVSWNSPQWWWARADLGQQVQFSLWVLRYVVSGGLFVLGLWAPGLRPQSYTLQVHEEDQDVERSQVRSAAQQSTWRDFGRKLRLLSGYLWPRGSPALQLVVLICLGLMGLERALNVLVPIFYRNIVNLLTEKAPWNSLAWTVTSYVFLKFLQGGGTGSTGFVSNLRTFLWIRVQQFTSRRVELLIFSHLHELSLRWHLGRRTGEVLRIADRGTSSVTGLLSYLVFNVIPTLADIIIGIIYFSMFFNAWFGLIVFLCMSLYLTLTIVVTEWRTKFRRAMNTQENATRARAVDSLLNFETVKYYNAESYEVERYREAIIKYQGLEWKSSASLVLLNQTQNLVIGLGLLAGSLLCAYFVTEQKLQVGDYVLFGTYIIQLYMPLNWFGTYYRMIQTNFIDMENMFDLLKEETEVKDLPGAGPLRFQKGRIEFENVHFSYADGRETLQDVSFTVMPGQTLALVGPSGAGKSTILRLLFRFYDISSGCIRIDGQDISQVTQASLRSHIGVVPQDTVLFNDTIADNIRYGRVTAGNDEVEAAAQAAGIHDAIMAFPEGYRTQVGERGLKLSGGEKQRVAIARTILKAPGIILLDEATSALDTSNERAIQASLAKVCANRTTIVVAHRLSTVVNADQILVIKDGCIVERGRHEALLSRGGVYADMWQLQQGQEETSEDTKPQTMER

Take `CCC(=O)Nc1ccc(C(=O)N2CCN(C(=O)c3ccco3)CC2)cc1`: in assay [1], the percent of DMSO control GFP is 101% (inactive). Also, the figures for the GFP response vs DMSO in assay [2] and in [4] were 109% (inactive) and 101% (inactive), respectively. For the same compound, the percent response of DMSO control in assay [3] was 104% (inactive). Further, the GFP response, % of DMSO in assay [5] was 99.7% (inactive). Besides, the double positive events in assay [6] stood at 64.9%. In [6], the vesicle binding response was 202% (inactive). In addition, the inhibition in [7] was 4.73% (inactive); in assay [11], 0.87% (inactive); in [15], 0% (inactive). The superoxide response (% of plate) in assay [8] was 101% (inactive). Moreover, the aptamer binding inhibition in assay [9] was 0% (inactive). The response in assay [10] is -11.7% (inactive); in assay [12], -1.11% (inactive). For the same compound, the binding (% of control) in assay [13] is 95.5% (inactive). Also, the efflux inhibition (fraction of control) in [14] was -0.23 (inactive). Moreover, the differentiation response in assay [16] is 7.09% (inactive).
Turning to `COc1c2ccoc2nc2c(OC)cccc12`, the percent of DMSO control GFP in assay [1] was 105% (inactive). The GFP response vs DMSO in assay [2] was 101% (inactive); in assay [4] it was 102% (inactive). Moreover, the percent response of DMSO control in [3] was 95.8% (inactive). The GFP response, % of DMSO in [5] is 105% (inactive). Moreover, in assay [6], the double positive events worked out at 64.2%. The vesicle binding response in assay [6] is 5040% (inactive). Besides, the figures for the inhibition in assay [7], in [11] and in assay [15] were 21.4% (inactive), -5.75% (inactive) and 6% (inactive), respectively. In [8], the superoxide response (% of plate) is 82.1% (inactive). In assay [9], the aptamer binding inhibition was 5% (inactive). For the same compound, the response was -6.43% (inactive) in assay [10] and 0.27% (inactive) in assay [12]. For the same compound, in assay [13], the binding (% of control) was 97.2% (inactive). The efflux inhibition (fraction of control) in assay [14] is -0.13 (inactive). In assay [16], the differentiation response is -15.2% (inactive).
For the compound `CN(C)CC/C=C1\c2ccccc2COc2ccccc21`, the percent of DMSO control GFP in assay [1] was 96% (inactive). Further, the GFP response vs DMSO was 96.6% (inactive) in assay [2] and 104% (inactive) in assay [4]. In addition, the percent response of DMSO control in assay [3] was 90.5% (inactive). In [5], the GFP response, % of DMSO was 109% (inactive). In assay [6], this compound displayed a double positive events of 68.1%. In addition, in assay [6], the vesicle binding response was 176% (inactive). Moreover, the inhibition in assay [7] was 20.2% (inactive); in assay [11] it was -7.94% (inactive); in assay [15], 6% (inactive). The superoxide response (% of plate) in assay [8] was 93.9% (inactive). Besides, the aptamer binding inhibition in [9] was -3% (inactive). The response is 0.32% (inactive) in [10] and 3.08% (inactive) in assay [12]. Further, in [13], the binding (% of control) is 79% (active). Besides, the efflux inhibition (fraction of control) in assay [14] is -0.04 (inactive). In addition, the differentiation response in [16] is -6.96% (inactive).
For `Cc1nnc(NS(=O)(=O)c2ccc(N)cc2)s1`, the percent of DMSO control GFP in [1] is 92.4% (inactive). Also, the GFP response vs DMSO in assay [2] was 126% (inactive); in assay [4] it was 83.6% (inactive). Also, the percent response of DMSO control in assay [3] is 92.6% (inactive). The GFP response, % of DMSO in assay [5] is 92.8% (inactive). In [6], this compound showed a double positive events of 61.7%. Also, in [6], the vesicle binding response was 123% (inactive). Moreover, the inhibition in [7] is 19.1% (inactive); in assay [11], 2.68% (inactive); in [15] it was 14% (inactive). Further, in assay [8], the superoxide response (% of plate) was 102% (inactive). Besides, in [9], the aptamer binding inhibition was 8% (inactive). Further, the response in assay [10] is 2.41% (inactive); in assay [12], 0.26% (inactive). Also, the binding (% of control) in assay [13] was 100% (inactive). Moreover, the efflux inhibition (fraction of control) in assay [14] is -0.24 (inactive). For the same compound, the differentiation response in assay [16] is 0% (inactive).

A word on the inhibition: it is the relative decrease from the control value, in per cent.

The values are drawn from PubChem BioAssay.
